An excerpt weighted towards active compounds, which were near 1.2% of everything screened.
GASC-1 inh = inhibitors of GASC-1 histone demethylase, primary screen, biochemical, fluorescence, DELFIA europium. Lysine-specific demethylase 4C (Homo sapiens), Q9H3R0. GST-JMJD2C(1-420) H3K9me3 demethylation. 330,000 compounds, 0.069% hits. inhibition, % at 2.35 µM. AID 2099, 2009;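 active = more than half of a compound's replicate wells show inhibition beyond 50%, single wells judged on their own value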;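 also: signal counts dimethyl H3K9 product captured on neutravidin plate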
VLA-4 inh = inhibition in human VLA-4 binding assay, primary screen, VLA-4 allosteric modulator project, MLPCN library, flow cytometry, VLA-4 expressing cells | ligand binding flow cytometry | 330,000 compounds, 0.2% hits | inhibition, % (about 7 µM as worked out from the volumes in the protocol); in the data active = inhibition above about 50%
p-CIP stab down = p/CIP-EGFP fusion destabilizers, primary screen, fluorescence, F442A cells; Q05BA5; 290,000 compounds, 0.01% hits; AID 1984, 2009; decrease of EGFP signal, % at 10 µM; 16 h;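 active = EGFP signal decrease of at least 30% at 10 µM or well 3 SD below plate mean, unless failing retest; inactive = the rest, including hits failing retest or dose response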
GPR7 antag = GPR7 receptor antagonists, primary screen, cell-based, fluorescence, single concentration; Neuropeptides B/W receptor type 1 (Homo sapiens), P48145; GPR7-expressing cells, fluorescence antagonist assay; inhibition, % at 4.4 µM; 290,000 compounds, 1.1% hits; AID 1861, 2009; in the data active = inhibition above about 16%, passing the limit was not always enough;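 also: cells stimulated with the agonist NPW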
Target sequence (P48145 whole entry, looked up): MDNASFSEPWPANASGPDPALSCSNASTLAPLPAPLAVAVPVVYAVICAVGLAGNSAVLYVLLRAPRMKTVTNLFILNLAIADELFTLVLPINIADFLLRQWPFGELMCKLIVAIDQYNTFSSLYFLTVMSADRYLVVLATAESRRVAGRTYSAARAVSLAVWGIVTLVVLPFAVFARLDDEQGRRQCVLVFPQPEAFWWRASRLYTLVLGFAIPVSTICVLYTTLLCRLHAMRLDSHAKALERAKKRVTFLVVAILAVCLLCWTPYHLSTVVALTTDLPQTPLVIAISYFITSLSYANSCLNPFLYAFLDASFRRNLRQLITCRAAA
Of the large screens only hits and unclear results are named; the others gave an inactive call.

CCc1ccc(CCC(=O)Nc2sc3c(c2C#N)CCCC3)o1	GASC-1 inh 51
O=C(Nc1ccc(Cl)cc1)c1cc2c(cc1O)[nH]c1ccccc12	GPR7 antag 43
Cc1ccc2c(c1)c1c3n2CCCNC3CCC1 (stereo not drawn)	GASC-1 inh 86
CC(C)c1cc(C(=O)OCC(=O)NC(=O)NCc2ccco2)c(O)c(C(C)C)c1	GPR7 antag 17
O=C(C1CCN(S(=O)(=O)c2cccc3cccnc23)CC1)N1CCN(c2ccc(Cl)cc2)CC1	GPR7 antag 17
CCCCCOc1ccc(Br)cc1CSC(=N)N	GPR7 antag 72 (no result: VLA-4 inh)
Cc1noc(C)c1COc1cccc(C(=O)OC(C)C(=O)Nc2ccc3c(c2)OCO3)c1 (stereo not drawn)	GPR7 antag 19
O=S(=O)(Nc1cccnc1)c1ccc2c(c1)OCCO2	GPR7 antag 20
Cc1ccc(NC(=S)N(C)C)cc1C	none
COc1cc(/C=N/n2c(C)nnc2C)cc(OC)c1OC	none
COc1ccc(NC(=O)C2=Cc3cccc(OC)c3OC2)cc1	GPR7 antag 20
CCCN(C(=O)CCSc1ccc(F)cc1)c1c(N)n(Cc2ccccc2)c(=O)[nH]c1=O	none
Cc1c(C=O)c(=O)n(-c2ccccc2)n1-c1ccccc1	GPR7 antag 20
COc1ccc(OC)c(S(=O)(=O)Nc2cccc3ccc(O)cc23)c1	none (no result: p-CIP stab down, GPR7 antag)
Cc1nn(-c2ccccc2)c(Cl)c1CN(C(=O)CCl)c1cccc2ccccc12	GPR7 antag 32
O=[N+]([O-])c1cc(-c2cnc3ccccc3n2)ccc1Oc1ccc(F)cc1	GASC-1 inh 62
CN(c1ccc(C(=O)O)cc1)S(=O)(=O)c1ccccc1	GASC-1 inh 65
Cc1ccc(C(=O)NC(=S)N2CCCC2)cc1	none
Cc1noc(C)c1COc1cccc(C(=O)Oc2ccc3c(c2)OCO3)c1	GPR7 antag 18
COc1ccccc1CC(=O)Nc1ccc([N+](=O)[O-])cc1O	GPR7 antag 29
O=C(COC(=O)COc1ccc(Cl)cc1)NC1CCCC1	none (no result: p-CIP stab down, GPR7 antag)
Cc1ccc(P(=Nc2ccccc2)(N2CCOCC2)N2CCOCC2)o1	none
O=C(COC(=O)/C=C/c1ccccc1)NCc1ccc(Cl)cc1	none
COc1cc(C(=O)OC(C)C(=O)Nc2ccc3c(c2)OCO3)ccc1OCc1c(C)noc1C (stereo not drawn)	none
O=C(NC(=S)Nc1nc2ccc(F)cc2s1)c1ccco1	none
C=CCOc1ccccc1CNCCNC(=O)c1nonc1N	none
Cc1ccccc1CSCCNC(=O)CSCc1ccc([N+](=O)[O-])cc1	none
O=[N+]([O-])c1ccc(C2=NN(c3ccccc3)C(c3ccco3)C2)cc1 (stereo not drawn)	GPR7 antag 24 (no result: VLA-4 inh)
CCn1nnnc1NC(=O)c1cccc(OC)c1	none
CC1COC(=O)C(NNc2ccc(Cl)c(Cl)c2)=N1 (stereo not drawn)	GPR7 antag 19
O=C(Cc1ccc(Cl)cc1)NNC(=O)C1CC=CCC1C(=O)O (stereo not drawn)	none
C=CCOc1ccc(CNCC2CCCO2)cc1 (stereo not drawn)	none
C=CC[C@H](CC(=O)N(CCO)Cc1ccccc1)C(=O)N[C@H](COC(=O)[C@@H](CC=C)Cc1ccc(F)cc1)Cc1ccccc1	none (no result: p-CIP stab down, GPR7 antag)
CCOc1ccc(CCNC(=O)Cn2nc(C)c3c(C)n(-c4ccccc4)nc3c2=O)cc1OCC	none
COc1ccc(NC(=O)C2=Cc3ccccc3OC2)cc1	none
O=[N+]([O-])c1ccc(/C=C/C2=NN(c3ccccc3)C(c3ccco3)C2)cc1 (stereo not drawn)	none
CC(C)=CCC(C)(C)C1OCCN1C(=O)Nc1ccccc1 (stereo not drawn)	none
CC(C)N1C(=O)S/C(=C/c2ccc(Sc3nc4ccccc4[nH]3)o2)C1=O	none
CCOC(=O)C1=C(C)NC(=O)NC1c1c(C)nn(-c2ccccc2)c1Cl (stereo not drawn)	GASC-1 inh 60
Cc1nn(C)c(C)c1S(=O)(=O)N(CC(=O)N1CCc2ccccc21)c1ccc(C(C)C)cc1	none
CC1CCN(C(=O)CCC(=O)Nc2nnc(C(F)(F)F)s2)CC1	none
Cc1oc2c(c1C(=O)c1ccc(Cl)cc1)C(=O)C(=O)c1ccccc1-2	GPR7 antag 28 (no result: VLA-4 inh)
CC(C)(C)NC(=O)c1ccc(NC(=O)CSc2ccccc2)cc1	none
O=c1c(O)cccc2cc(O)c(O)c(O)c12	GASC-1 inh 87
CCn1nnnc1NC(=O)c1cc(Cl)c(OC)c(Cl)c1	VLA-4 inh 52 (no result: GASC-1 inh)
CCN(CC(=O)Nc1ccccc1OC)C(=O)COc1ccc2ccccc2c1	none
